HTT aggregate = mutant huntingtin aggregation inhibition. PC12 HttQ103-GFP aggregates, Acumen cytometry, 40 h. Potency, µM (doses to about 46.1 µM), most hits filed as inhibitors. hit rate 1.1% among 220,000; further: nearly all actives have a fitted effect of over 60% in size
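Quantitative HTS on tebufenozide-induced (100 nM) PC12 cells stably expressing polyQ103 Huntingtin exon 1–GFP. Reduction of bright GFP aggregates, detected by laser scanning cytometry after lysis, identified actives across the titration.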
Lamin A splicing = changes lamin A minigene splicing in HeLa cells. HeLa LMNA splicing GFP/RFP minigene ratio, 48 h. Potency, µM (top dose mostly 46.1 µM), most hits filed as inhibitors. hit rate 0.01% among 200,000. AID 1487; active means well fitted inhibition curve with a large enough effect in the signal ratio, with a control signal flat, not every such curve was filed as active; inconclusive means small, poorly fitted or top-dose-only effect, or effect the other way, or a change in a side signal; the % refers to the signal ratio
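S3 HeLa stable clones carrying a lamin A-EGFP splicing minigene plus DsRed2 were seeded at 600 cells/well in Opti-MEM with 2% FBS, pin-dosed and incubated 48 h at 37°C. Acumen cytometry (488 nm) gave the GFP/RFP total-intensity ratio.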
HTT cytoprotect = cytoprotection in Huntington HTT-Q103 PC12 cell model. PC12 HTT-Q103 induced, cytoprotection, ATP luminescence, 40 h. AID 1471. hit rate 0.14% among 230,000. Potency, µM (top dose mostly 56.4 µM), usual class: activators; further: nearly all actives have a fitted effect of over 45% in size
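Rat PC12, Q103 Htt exon1-GFP fusion, ecdysone promoter; tebufenozide inducer 100 nM final; compound titration; qHTS, 1500 cells/well; ATPlite luminescent read.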
Epigenetic reg = regulators of epigenetic silencing causing reporter derepression in mouse cells; murine LDR cells, GFP reporter derepression, 30 h; hit rate 0.2% among 280,000; Potency, µM (doses to about 53.9 µM), most hits filed as activators; further: nearly all actives have a fitted effect of over 60% in size
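GFP-positive cell count by laser-scanning cytometry (objects 20–120 um) after 30 h, 37 C compound exposure of murine LDR cells; reporter is CMV-GFP integrated at a silenced locus, inducible by HDAC or DNMT inhibitors.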
NPSR antag = blocks cAMP signaling of the human neuropeptide S receptor | hit rate 1% among 220,000 | AID 1461 | CHO-NPSR cells, cAMP TR-FRET, antagonist mode | Q6W5P4 | Potency, µM (doses to about 38.3 µM), hits mostly inhibitors; further: nearly all actives have a fitted effect of over 50% in size
Target sequence (Q6W5P4 whole entry, looked up): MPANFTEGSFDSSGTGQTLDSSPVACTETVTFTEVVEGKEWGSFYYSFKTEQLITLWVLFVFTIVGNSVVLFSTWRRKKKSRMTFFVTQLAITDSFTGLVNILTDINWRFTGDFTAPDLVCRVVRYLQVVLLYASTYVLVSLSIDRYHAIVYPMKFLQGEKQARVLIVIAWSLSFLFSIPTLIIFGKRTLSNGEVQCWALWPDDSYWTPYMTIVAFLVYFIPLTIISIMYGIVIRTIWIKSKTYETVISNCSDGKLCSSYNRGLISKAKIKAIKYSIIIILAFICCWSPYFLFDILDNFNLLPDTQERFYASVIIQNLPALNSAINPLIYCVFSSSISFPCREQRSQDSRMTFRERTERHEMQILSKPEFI
Each line names hits and unclear results; the compound was inactive in the other large screens. Most compounds without a hit are left out; they make up all but 1.5% or so of the library. Unless noted, the call rests on the fitted dose curve; in most records, active means well fitted curve in the direction sought with a large enough effect; inconclusive means small, poorly fitted or top-dose-only effect, or another doubt; inactive means no such curve, though single readings can be large; an effect the other way counts as inactive or inconclusive.

Cc1ccc(-c2nc3scc(CCNC(=O)c4cccc(Br)c4)n3n2)cc1	Lamin A splicing inconclusive (no result: HTT aggregate, HTT cytoprotect, NPSR antag)
Cc1ccc(Nc2ncnc3ccccc23)cc1	none
CC1=C(C#N)C(NC(=O)C2CC2)(C(F)(F)F)C(=O)N1 (configuration not stated)	HTT aggregate 0.32µM
Cc1cccc(N2C(=O)CC(Sc3nnc(C)s3)C2=O)c1 (configuration not stated)	HTT aggregate 14µM
CCc1nn2c(=O)c(S(=O)(=O)Nc3ccc(C)c(C)c3)c(C)nc2s1	none (no result: HTT aggregate, Lamin A splicing, HTT cytoprotect, NPSR antag)
Oc1ccc(N2CCN(c3ncnc4sc5c(c34)CCC5)CC2)cc1	HTT aggregate 11.2µM, Lamin A splicing inconclusive, NPSR antag inconclusive
COc1cc(OC)cc(-c2nc3nc(C)c(CCC(=O)Nc4ccc(C)c(C)c4)c(C)n3n2)c1	none (no result: HTT aggregate, Lamin A splicing, HTT cytoprotect, NPSR antag)
Cc1ccc(CNC(=O)Cn2cc3c(n2)-c2c(oc(C(=O)N4CCOCC4)c2C)CC3)cc1	none (no result: HTT aggregate, Lamin A splicing, HTT cytoprotect, NPSR antag)
O=C(Nc1cccc(F)c1)N1CCC2(CCNCC2)CC1	none (no result: HTT aggregate, Lamin A splicing, Epigenetic reg, NPSR antag)
CC(C(=O)N1CCCCC1)N1C(=O)c2ccccc2C1=O (configuration not stated)	HTT aggregate 32µM
COc1ccc(OC)c(CNC(=O)c2cnc3c(C)cccn3c2=O)c1	Lamin A splicing inconclusive (no result: HTT aggregate, HTT cytoprotect, NPSR antag)
Cc1cc(C)n(-c2nnc(N3CCN(c4ccc(F)cc4)CC3)nn2)n1	HTT aggregate 11.2µM
CCc1cc2ccccc2nc1SCC(=O)Nc1cc(C)on1	none
Cc1onc(-c2ccccc2Cl)c1C(=O)N1CCCCC1C(=O)O (configuration not stated)	none
Cc1ccc(C(=O)NNC(=O)C2CCN(S(=O)(=O)c3ccc(Cl)cc3)CC2)cc1	none
CCN(CC)c1ccc(/C=N/Nc2nc3ccccc3[nH]2)cc1	HTT aggregate inconclusive, Lamin A splicing inconclusive, Epigenetic reg inconclusive, NPSR antag 5µM
O=c1c(C(c2ccccc2)c2c(O)sc3ccccc3c2=O)c(O)sc2ccccc12	Lamin A splicing inconclusive, NPSR antag 10µM
COCCCNc1c2c3c(cccc3[nH]c1=O)C(=O)c1ccccc1-2	HTT aggregate 10µM, Lamin A splicing inconclusive, Epigenetic reg inconclusive
S=C(NC1CCCCC1)N1CCc2ccccc2C1	HTT aggregate 7.1µM, Lamin A splicing inconclusive (no result: HTT cytoprotect)
Cc1ccc(N=N/C(=C\O)C(=O)c2ccncc2)cc1	Lamin A splicing inconclusive, NPSR antag 10µM
COc1cccc(CNc2ncnc3cc(OC)c(OC)cc23)c1	HTT aggregate inconclusive
CC(C)(C)NC(=O)C(=O)NNC(=O)c1cccc(F)c1	HTT aggregate 0.631µM, HTT cytoprotect inconclusive
O=C(NNC(=O)C1CCN(S(=O)(=O)c2ccc(Cl)cc2)CC1)c1ccc(S(=O)(=O)N2CCCCC2)cc1	HTT aggregate 25µM
Cn1cc(CN(CCCN2CCOCC2)C(=S)Nc2cccc(Cl)c2)c2ccccc21	HTT aggregate inconclusive, Lamin A splicing inconclusive
CCOc1ccc(-c2cc(C(=O)NCCc3ccccc3)c3c(-c4ccc(C)cc4)[nH]nc3n2)cc1	none (no result: HTT aggregate, Lamin A splicing, HTT cytoprotect, NPSR antag)
Cc1nc(N2CCN(c3ccccc3)CC2)c2c3c(sc2n1)CCC3	HTT aggregate inconclusive, Lamin A splicing inconclusive
CN(CCO)C1=NS(=O)(=O)c2cc([N+](=O)[O-])ccc21	HTT aggregate 6.3µM (no result: Lamin A splicing)
CCCNC(=O)Cn1nc(-c2ccc(C)c(C)c2)c2cnc3ccc(F)cc3c21	none (no result: HTT aggregate, HTT cytoprotect, NPSR antag)
CC1CCC(C(=O)O)([C@H](Br)C(=O)O)CC1 (some centres not stated)	none (no result: HTT aggregate, Lamin A splicing, Epigenetic reg, NPSR antag)
Cc1nn(-c2ccccc2)c(Cl)c1/C=C1\SC(=S)N(CCCCCC(=O)O)C1=O	none (no result: Lamin A splicing)
c1ccc2c(c1)OCC(c1csc3ncnc(N4CCOCC4)c13)O2 (configuration not stated)	HTT aggregate 13µM, Lamin A splicing inconclusive
CC(C)Cn1c(/C=N/Nc2nc3ccccc3[nH]2)nc2ccccc21	HTT aggregate 6.3µM, Lamin A splicing inconclusive, Epigenetic reg inconclusive, NPSR antag inconclusive
CN1CCc2c(sc(NC(=O)c3ccc(S(=O)(=O)N4CCc5ccccc54)cc3)c2C(N)=O)C1	Epigenetic reg inconclusive (no result: Lamin A splicing)
COC(=O)[C@H]1[C@@H]2C[C@H]3c4[nH]c5ccccc5c4CCN3C[C@@H]2CC[C@@H]1O	none (no result: HTT aggregate, Lamin A splicing, Epigenetic reg, NPSR antag)
COc1cc(C2C(C(=O)c3ccc(C)o3)=C(O)C(=O)N2c2cc(C)on2)ccc1O (configuration not stated)	Lamin A splicing inconclusive
